The whole screen tested about 340,000 compounds, of which about 1,400 (0.41%) were called active. What follows is part of a selection rich in actives, with near analogues and random picks from the rest. A number with no mark means an inactive call.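 Rule for the calls: active = response above a set limit, near 3 SD of response in nonfluorescent compounds (cut at about 42% in these data); inactive = the rest.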

For this test, the target named is Beta-2 adrenergic receptor (Homo sapiens) (UniProt P07550). The test is described as follows: beta2AR agonists driving receptor internalization, primary screen, cell-based, FAP fluorogen, flow cytometry (AID 504454). The conditions noted are these: Am2.2-beta2AR cells, active compounds read high, concentration not given here.
Beta-2 adrenergic receptor (Homo sapiens), sequence (P07550 whole entry, looked up): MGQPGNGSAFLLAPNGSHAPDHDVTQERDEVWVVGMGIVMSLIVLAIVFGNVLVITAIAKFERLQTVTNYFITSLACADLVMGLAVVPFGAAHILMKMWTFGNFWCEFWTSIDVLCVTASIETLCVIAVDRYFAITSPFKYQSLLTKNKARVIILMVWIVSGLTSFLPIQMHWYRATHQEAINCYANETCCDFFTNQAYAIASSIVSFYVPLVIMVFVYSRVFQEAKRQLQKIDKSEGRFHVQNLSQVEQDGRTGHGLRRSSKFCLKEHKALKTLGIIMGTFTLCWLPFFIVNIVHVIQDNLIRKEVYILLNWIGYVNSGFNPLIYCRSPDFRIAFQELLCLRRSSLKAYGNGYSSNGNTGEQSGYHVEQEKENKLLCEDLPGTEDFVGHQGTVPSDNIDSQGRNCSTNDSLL
In the case of `CCN(CC(=O)Nc1ccccc1C(F)(F)F)C(=O)CSCc1c(C)noc1C`, the response was -3.25%.
For the compound `CC(=O)Nc1ccc(Nc2c3ccccc3nc3ccccc23)cc1`, the response is 51.1% (active).
As to `C#CCOCCOCCOCCNc1nc(N2CCN(C(=O)C([C@@H](C)O)n3cc([C@@H](N)CCCCN)nn3)CC2)nc(N2CCN(C(=O)[C@H](CCCCN)n3cc(CN)nn3)CC2)n1` (some centres undefined), the response is 1.85%.
With `COc1cc(C(C(=O)NC2CCCC2)N(C(=O)c2ccco2)c2ccccc2C(C)=O)cc(OC)c1OC` (centres undefined), the response is 2.2%.
In the case of `CCC(CC)NC(=O)/C=C/c1cccc([N+](=O)[O-])c1`, the response is -1.38%.
To `O=C1C=C(NS(=O)(=O)c2ccccc2)C(=O)c2ccccc21` belongs 1.55%.
To `CC1=NOC(=O)/C1=C\c1ccccc1` belongs 10.9%.
Regarding `C#CCOCCOCCOCCNc1nc(N2CCN(C(=O)CCCCCCCCCCNC(=O)[C@H]([C@@H](C)CC)n3cc(CCCCN=C(N)N)nn3)CC2)nc(N2CCN(C(=O)CCCCCCCCCCNC(=O)[C@H](CO)n3cc(CCCSC)nn3)CC2)n1`, the response was 96.3% (active).
The result for `Cn1c(=O)oc2cc(S(=O)(=O)NCCC(=O)NCc3ccccc3Cl)ccc21` reads 0.87%; that for `COc1ccc(CCNC(=O)CCc2ccccc2O)cc1OC`, 0.69%; that for `C#CCN1CC(C)/C(=N/O)CC1C` (centres undefined), -6.18%.
Regarding `COC(=O)C1(C)NC(c2ccc(F)cc2)C2C(=O)N(c3ccccc3)C(=O)C21` (centres undefined), the response is 1.51%.
The result for `COc1cccc(Cn2cc(/C=N/NC(=O)c3cc(O)cc(O)c3)c3ccccc32)c1` reads 3.63%.
To `CCCCNc1c(-c2ccc(OC)c(Sc3ccc(OC)cc3)c2)nc2ccc(Cl)cn12` belongs 23%; to `CCCCN(CCCC)CCCNC(=O)CN1C(=O)COc2ccc(S(=O)(=O)N3CCC(C)CC3)cc21`, 7.21%.
To `CCOC(=O)c1c(-c2ccccc2)oc2cc(Br)c(O)c(C=O)c12` belongs 56.8% (active); to `C#CCOCCOCCOCCNc1nc(N2CCN(C(=O)Cn3cc(CCO)nn3)CC2)nc(N2CCN(C(=O)[C@H](CCCCN)n3cc(CCCC)nn3)CC2)n1`, 0.16%.
`CC(NC(=O)c1ccccc1C(=O)O)c1ccc(-n2ccnc2)cc1` (centres undefined): the response was -8.08%.
Regarding `O=C(Cn1nc(Cc2cccnc2)c2ccccc2c1=O)NCC1CCCO1` (centres undefined), the response was -13.8%.
Turning to `O=C(O)CCCn1cc(NC(=O)COc2cccc(Cl)c2)cn1`, the response was 15.6%.
To `CN1CCN(C(CNS(=O)(=O)c2cccs2)c2cccnc2)CC1` (centres undefined) belongs -2.41%; to `COc1ccc(OC)c(/C=N/NC(=O)CSc2nnc(C)n2-c2ccccc2)c1`, 8.61%; to `Cc1nc2ccccc2c(C)c1C(=O)c1ccc(F)cc1`, 1.92%.
For the compound `CC(C)(C)OC(=O)CNC(=O)c1[nH]cnc1C(=O)N[C@@H](Cc1ccccc1)C(=O)OCc1ccccc1`, the response was 10.2%.
In the case of `CCCn1c(N)c(C(=O)CSc2nnc3n2CCCCC3)c(=O)[nH]c1=O`, the response was -3.04%.
The result for `CCCOc1ccc(/C=N/NC(=O)C2CC2)c(OCCC)c1` reads -16.2%; that for `CC(=O)Nc1ccc(N2C(=O)CC(Sc3nccc(C)n3)C2=O)cc1` (centres undefined), 1.18%; that for `CCOC(=O)C1CCCN(C(=O)/C=C/c2ccc(OC)cc2)C1` (centres undefined), 0.35%.
Take `COc1cccc(OC)c1C(=O)OCC(=O)/C(C#N)=C(\C)N`: the response is 13.3%.
The result for `Cc1nnc(SCC(=O)N/N=C/c2cn(-c3ccccc3)nc2-c2ccc(F)cc2)n1-c1ccccc1` reads 54.1% (active).
The result for `COc1ccc(CCNC(=O)C2CCN(c3nn4c(=O)cc(C)nc4s3)CC2)cc1OC` reads 2.26%; that for `COc1cc(C2C3=C(CCCC3=O)OC3=C2C(=O)CCC3)ccc1OCC(=O)Nc1ccccc1`, 3.2%.
The result for `CCn1c(SCC(=O)NC2CC2)nnc1-c1ccccn1` reads -5.81%; that for `COc1cc(/C=C2/C(=O)ON=C2C)ccc1OCc1cccc(F)c1`, 105% (active).
On to `CCn1cc(/C=C(\NC(=O)c2ccc(C)cc2)C(=O)NCCN2CCOCC2)c2ccccc21`, for which the response was 4.83%.
The result for `CC(C)(C)OC(=O)N1CCC(NC(=O)c2[nH]cnc2C(=O)N[C@@H](Cc2ccccc2)C(=O)OCc2ccccc2)CC1` reads 78.6% (active); that for `CCN(CC)S(=O)(=O)c1ccc(N2CCCC2)c(NC(=O)c2ccc([N+](=O)[O-])o2)c1`, 5.38%.
As for `CCn1c(CNc2ccc(OC)cc2)nnc1SCC(=O)c1ccc(OC)cc1`, the response was 6.23%.
Turning to `Cc1cnc(C)c(N2CCN(C(=O)C3CCC(=O)N(CCc4cccc(F)c4)C3)CC2)n1` (centres undefined), the response was -4.11%.
For `CC1=C(C)CC(C(=O)NNC(=O)c2csc3c2CCC(C(C)(C)C)C3)C(C(=O)O)C1` (centres undefined), the response is 61% (active).
The result for `COc1ccc(CCOC2OC(CO)C(OC(=O)/C=C/c3ccc(O)c(OC)c3)C(O[C@H]3O[C@@H](C)[C@H](O)[C@@H](O)[C@H]3O)C2O)cc1O` (some centres undefined) reads 1.58%.
As to `COc1ccc(CCNC(=O)c2ccc3c(c2)NC(=O)C(N2CCOCC2)S3)cc1OC` (centres undefined), the response was 3.69%.
Consider `CCc1ccccc1NC(=O)[C@@H]1CCC(=O)N1C1OC(=O)c2c1ccc(OC)c2OC` (some centres undefined), for which the response was 11.2%.
To `CCCOc1ccc(C(=O)C(CCC(CNCC)C(=O)c2ccc(OCCC)cc2)CNCC)cc1` (centres undefined) belongs 46.1% (active); to `CC(C)c1ccc(NC(=O)[C@@H](NC(=O)N2CC(=O)Nc3ccccc32)C(C)C)cc1`, -13%.
The result for `CC(=O)c1ccc(NC(=O)c2ccc3c(Cl)c4c(nc3c2)CCCC4)cc1` reads 60.5% (active); that for `CC(Cc1cccs1)NC(=O)c1cccc(Cl)c1` (centres undefined), 5.14%; that for `Cc1ccc(SCC(=O)N2CCN(c3ccc(F)cc3)CC2)cc1`, -23.7%.
For `CC(C)CC(=O)NC(=S)NNC(=O)c1cccc([N+](=O)[O-])c1`, the response is -4.1%.
In the case of `CC[n+]1cc(C)ccc1/C=C/c1ccc(N(C)C)cc1`, the response is -468%.
To `CC1(C)C=Cc2c(ccc3c2OC[C@@H](c2ccc(O)cc2O)C3)O1` belongs 45% (active).
The result for `CCOC(=O)[C@H]1[C@H]2COc3ccc(OC)cc3[C@@H]2N2C(=O)c3ccc(F)cc3NC(=O)[C@@]12C` reads -0.05%.
For the compound `CCN(CC)c1ccc(C(=O)OCC(=O)c2ccco2)cc1`, the response is 4.24%.
The result for `O=C1C2C3C=CC(C4CC34)C2C(=O)N1/N=C/c1ccc(-c2ccccc2[N+](=O)[O-])o1` (centres undefined) reads 42.1% (active); that for `Cc1nn(-c2ccccn2)c2c1C(c1ccncc1)C1=C(CC(C)(C)CC1=O)N2` (centres undefined), -12.9%.
To `COc1cc(OC)cc(C(=O)NNC(=O)CCOc2ccccc2OC)c1` belongs 4.38%; to `CCCn1c(C)cc(/C=C(\C#N)C(=O)OCC(=O)Nc2cc(OC)c(OC)c(OC)c2)c1C`, -0.22%; to `CSc1nc(-c2ccccc2)nc(C(Cl)Cl)n1`, 81.7% (active).
The result for `Cc1ccc(OCC(=O)Nc2ccc(-c3nc4ncccc4o3)cc2)cc1` reads 117% (active).
Take `O=C(Nc1ccc(C(=O)NCc2ccccc2Cl)cc1)C1=CSCCO1`: the response was -0.39%.
Take `CN/C(=C\[N+](=O)[O-])NCCSCc1csc(CN(C)C)n1`: the response was -4.88%.
To `COc1ccc(C2c3ccc(O)cc3Oc3ncn(CCCO)c(=N)c32)cc1OC` (centres undefined) belongs -10.4%.
For `O=C(/C=C/Sc1ncn[nH]1)c1ccc(Cl)cc1`, the response was 78.1% (active).
`COC(CNC(=O)Cn1ncc2ccsc2c1=O)OC`: the response was 1.39%.
In the case of `CCCN(CCc1ccccc1)C1CCc2c(O)cccc2C1` (centres undefined), the response was 56.8% (active).
The result for `CC(NC(=O)c1ccccc1)C(=O)Nc1ccccc1` (centres undefined) reads -0.42%; that for `O=C(N[C@@H](Cc1ccccc1)C(=O)OCc1ccccc1)c1nc[nH]c1C(=O)NC1CCNCC1`, -6.96%; that for `COC(=O)c1[nH]c2ccc(Br)cc2c1NC(=O)Oc1ccccc1`, 43.5% (active).
To `CC(C)OC(=O)CN1C(=O)C(=O)c2ccccc21` belongs 7.48%.
As for `COc1ccc(S(=O)(=O)N2CCCC(C(=O)NCCCn3ccnc3)C2)cc1OC` (centres undefined), the response is 10.8%.
To `O=C(Nc1ccc(Br)cc1)C1CCC(=O)N1Cc1ccccc1Cl` (centres undefined) belongs -2.28%; to `O=C(Nc1cccnc1)c1ccc(Cl)cc1[N+](=O)[O-]`, 0.76%; to `CCOCCCNC(=O)c1c[nH]c2cc(C)ccc2c1=O`, -5.06%.
The result for `CCCN(CCC)S(=O)(=O)c1ccc(C(=O)NNC(=O)c2cc(OC)c(OC)c(OC)c2)cc1` reads 4.58%.
For `C/C(=N\N)c1c(-c2ccccc2)c2cc(Br)ccc2[nH]c1=O`, the response is -0.61%.
To `CCOC(=O)c1c(-c2ccccc2)oc2ccc(OCC(=O)NN)cc12` belongs 27.5%.
In the case of `C#CCOCCOCCOCCNc1nc(N2CCN(C(=O)Cn3cc(CCO)nn3)CC2)nc(N2CCN(C(=O)Cn3cc(CCCN=C(N)N)nn3)CC2)n1`, the response is 6.34%.
To `O=S(=O)(NCCSc1ccccn1)c1ccc(Cl)cc1` belongs -2.74%; to `CCOC(=O)C1CCN(CC(=O)Nc2ccc(OC)c(S(=O)(=O)N3CCCCC3)c2)CC1`, 11.9%; to `CCOC(=O)c1ccc(NC(=O)Cn2nnc(-c3ccc(C)cc3)n2)cc1`, 91.8% (active).
For `C#CCOCCOCCOCCNc1nc(N2CCN(C(=O)[C@H](CCCCN)n3cc(CCC(=O)O)nn3)CC2)nc(N2CCN(C(=O)[C@H](CCCCN)n3cc(CC(C)O)nn3)CC2)n1` (some centres undefined), the response was 0.88%.
To `N#CC1(NC(=O)COc2ccc3oc4ccccc4c3c2)CCCCC1` belongs -4.35%; to `O=C(COC(=O)CCc1c[nH]c(=O)[nH]1)Nc1ccccc1Cl`, -3.16%; to `O=C(NCCCn1ccnc1)Nc1ccc(Cl)cc1Cl`, -0.95%.
On to `CCN(CC)Cc1csc2ccc(Br)cc12`, for which the response is 5.63%.
To `C/C(CC1CC(C)(C)OC1=O)=N/Nc1nc(-c2ccccc2)cs1` (centres undefined) belongs 4.49%; to `CC(=O)Nc1ccc(S(=O)(=O)N2CCN(CCCOc3cc(C)ccc3C)CC2)cc1`, 3.77%; to `COc1ccc(Cl)cc1N(CC(=O)N/N=C/c1ccc(OCC(N)=O)cc1)S(C)(=O)=O`, -3.08%.
As to `CC(=O)Nc1ccc(S(=O)(=O)N(C)c2nc3ccccc3nc2Cl)cc1`, the response was 0.46%.
To `CN(CCCNC(=O)CN1C(=O)CC(C)(C)S(=O)(=O)c2ccccc21)C1CCCCC1` belongs -2.22%; to `O=C(NC1=CC(=O)c2ccccc2C1=O)c1ccccc1`, 84% (active).
With `CCCNC(=O)N1CCC(c2ccc3c(c2)OCO3)CC1`, the response is 6.03%.
For the compound `c1ccc(CSc2ncnc3c2sc2nc(N4CCOCC4)c4c(c23)CCCC4)cc1`, the response is 10.1%.
Regarding `O=C(CNC(=O)c1ccccc1F)OCC(=O)c1c[nH]c2ccccc12`, the response is 10.7%.

(Values after PubChem BioAssay AID504454 (NMMLSC, 2011).)
